# Screening results as filed in PubChem.
# FXN GAA850 act: increases GAA850 frataxin promoter reporter activity. HEK293 lucGAA850 FXN promoter luciferase reporter, 24 h; percent of 10 µM SAHA response. AID 540364. activation, % at 6 µM. 360,000 tested, 0.56% active;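 active means activation above the average of all compounds screened plus 3 SD, cutoff fixed separately per campaign, cut at about 7.5% in these data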;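 further: 0% = DMSO wells and 100% = 10 µM SAHA wells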
# PAX8 reporter: PAX8 transcriptional activity inhibition; RMG-I TPO-luciferase reporter, SteadyGlo, 24 h; 360,000 tested, 1.2% active; AID 652154; inhibition, % at 12.6 µM;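 active means mean replicate inhibition at least 60% with every replicate also reaching 60%; inconclusive means only one of the two criteria is met; inactive means mean below 60% and not all replicates reaching 60%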;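 further: luciferase light reporting Pax8 driven TPO promoter activity; plate controls were median of neutral control wells for no effect and mitoxantrone controls for full effect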
# HIV Env fusion: inhibitors of HIV Env-mediated cell fusion | HeLa-JRFL Env/CEM21 cell fusion, luciferase | inhibition, % at 12.3 µM | 360,000 tested, 1.1% active | AID 651610;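 active means mean replicate inhibition score of at least 50 and every replicate individually at or above 50; inconclusive means only one of the two criteria met; inactive means mean below 50 and not all replicates reaching 50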;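 further: 0% = plate neutral controls and 100% = maraviroc near 300 nM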
# EWS-Fli block: blocks EWS/Fli oncoprotein-driven transcription. 350,000 tested, 0.67% active. inhibition, % at 12.6 µM. A673 NR0B1-luciferase reporter, viability-normalised;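 active means mean inhibition of at least 50% after viability correction, with every replicate also passing that limit; inconclusive means mean reaches 50% but only one of two replicates passes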;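 further: firefly luciferase signal divided by Alamar Blue viability fluorescence both relative to DMSO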
# CFTR F508del cor: correctors of CFTR F508del function in bronchial epithelial cells | CFBE cells, YFP halide quenching; stimulated with forskolin plus potentiator P3; % fluorescence drop versus neutral controls | activity (quench increase), % at 7.58 µM | 350,000 tested, 0.36% active | AID 720511;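 active means mean added fluorescence quench of at least 8% versus neutral control, with both replicates also reaching 8%; inconclusive means only one of the mean or replicate conditions met; inactive means mean below 8% and not both replicates reaching 8%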;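 further: cells transiently co-express mutant CFTR-F508del with the halide-sensitive YFP; corrector assay measuring rescue of mutant channel to the surface after 24 h compound exposure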
# * = called active by the depositor; ? = inconclusive; / = not tested or not shown; [ ] = another dose, or the depositor's remark. An excerpt weighted towards active compounds, which were near 2.5% of everything screened.
SMILES,FXN GAA850 act,PAX8 reporter,HIV Env fusion,EWS-Fli block,CFTR F508del cor
COc1cccc(N(C(=O)c2ccco2)c2nc(-c3sc(NC(=O)c4ccco4)nc3C)cs2)c1,-7,99*,44,20,-7
CCCNC(=O)N1[C@H](C#N)[C@@H](c2ccc(-c3cccc(OC)c3)cc2)[C@@H]1CO,/,1,-30[16.7 µM],2,-1
COc1ccc2c3c(n(C)c2c1)[C@H](CO)NCC31CCN(Cc2cc(-c3ccccc3)on2)CC1,/,82*,/,-6,12*
C[C@@H]1CN([C@H](C)CO)C(=O)c2cc(C#C[C@@H](C)O)cnc2O[C@@H]1CN(C)C(=O)c1ccccc1,/,/,4[16.7 µM],-11,-2
C[C@]12CCC3C(CC[C@H]4CC(O)CC[C@]34C)C1CC/C2=N/NC(=O)c1ccncc1 (stereo partly drawn),2,0,-4,53*,0
C[C@@H]1CN([C@H](C)CO)C(=O)c2cc(NC(=O)Cc3ccccc3)ccc2O[C@@H](C)CCCCO[C@H]1CN(C)Cc1ccc(C(F)(F)F)cc1,/,80*,73*[16.7 µM],32,5
CC(C)NC(=O)Nc1ccc2c(c1)C(=O)N([C@H](C)CO)C[C@@H](C)[C@H](CN(C)Cc1ccc(C(F)(F)F)cc1)OCCCC[C@@H](C)O2,/,2,75*[16.7 µM],14,-1
CCOc1ccc(C(=O)N2CCN(c3cccc(Cl)c3)CC2)cc1,-2,9,7,-5,-2
C[C@@H]1CN([C@H](C)CO)C(=O)c2cc(N(C)C)ccc2O[C@@H](C)CCCCO[C@@H]1CN(C)C(=O)Nc1ccc2c(c1)OCO2,/,9,10[16.7 µM],4,-3
CCCCCCCCN1C(=O)[C@@H](CC(=O)NCc2ccc(OC)c(OC)c2)C[C@@]2(C(=O)OC)C1=C[C@H](C(C)(C)C)O[C@@H]2C,/,25,70*,14,1
CCCNC(=O)Nc1ccc2c(c1)OC[C@@H](C)N(Cc1ccc(-c3ccccn3)cc1)C[C@@H](C)[C@H](OC)CN(C)C2=O,/,95*,/,-3,4
C[C@@H]1CN([C@H](C)CO)C(=O)c2cc(NC(=O)c3ccccc3)ccc2O[C@@H](C)CCCCO[C@@H]1CN(C)Cc1ccc(C(F)(F)F)cc1,/,91*,30[16.7 µM],6,1
Cc1c(CCC(=O)NCCC(=O)O)c(=O)oc2cc3occ(-c4ccccc4)c3cc12,-1,-3,-9,15,1
O=C(Cc1nc2ccccc2[nH]1)c1cccc([N+](=O)[O-])c1,0,62*,73*,46,2
CC(C)NC(=O)N(C)C[C@@H]1Oc2ccc(NC(=O)CCCN(C)C)cc2C(=O)N([C@H](C)CO)C[C@H]1C,/,11,/,-2,-1
CC1(Cc2ccccc2Cl)C(=O)Nc2c(Cl)cccc21 (stereo not drawn),-1,/,4,-4,-5
O=C(c1cnccn1)N1CC(=O)N2[C@H](CO)[C@H](c3ccc(C#CC4CCCC4)cc3)[C@@H]2C1,/,/,/,-3,2
Cc1ccc(S(=O)(=O)N[C@@H]2CC[C@H](CCn3cc(C4CCCC4)nn3)O[C@@H]2CO)cc1,/,13,/,/,0
CCOc1ccccc1NC(=O)c1nc(S(=O)(=O)Cc2ccccc2)ncc1Cl,-6,134*,-4,?,3
COc1ccc(S(=O)(=O)Nc2ccc3c(c2)C(=O)N([C@@H](C)CO)C[C@H](C)[C@H](CN(C)Cc2ccc(Cl)c(Cl)c2)OCCCC[C@@H](C)O3)cc1,/,55,11[16.7 µM],11,8.0*
CCN1C(=O)[C@H]2[C@H]3CN=C(SCc4ccc(OC)cc4)N3[C@@](CC)(C(=O)OC)[C@H]2C1=O,0,5,-10,-7,-2
CC(=O)c1cccc(Nc2c3c(nc4ccccc24)CCC3)c1,-6,21,-73,56*,15*
CO[C@@H]1CN(C)C(=O)c2ccc(NS(=O)(=O)c3cn(C)cn3)cc2OC[C@@H](C)N(C)C[C@@H]1C,/,-3,-9[16.7 µM],-5,0
O=[N+]([O-])c1ccc(N2CCC(=NOCc3ccc(Cl)cc3)CC2)cc1,-1,/,75*,/,/
Cc1nnc(SCC(=O)Nc2sc3c(c2C(=O)c2ccccc2)CCCC3)s1,1,30,57*,/,/
SMILES,FXN GAA850 act,PAX8 reporter,HIV Env fusion,EWS-Fli block,CFTR F508del cor
CCCCCNCc1ccc(Cl)cc1,2,3,9,-4,0
COC(=O)[C@]12C[C@H](CC(=O)NCc3cccc4ccccc34)C(=O)N(Cc3ccc4c(c3)OCO4)C1=C[C@H](C(C)(C)C)O[C@@H]2C,/,11,56*,3,-1
O=C1c2cccc3c([N+](=O)[O-])ccc(c23)C(=O)N1Cc1cccnc1,1,34,-36,38,33*
CC(C)C[C@H](NC(=O)c1[nH]cnc1C(=O)N[C@@H](Cc1ccccc1)C(=O)OC(C)(C)C)C(=O)OCc1ccccc1,0,49,58*,20,1
N=c1sccn1CC(=O)Nc1cccc(S(N)(=O)=O)c1,2,8,-19,7,2
CC(C)(C)C1=CC(=O)C(=O)C(C(C)(C)C)=C1,11*,/,/,/,/
COC(=O)c1ccc(OC)c(CSc2nnc(COc3ccc(Cl)cc3)o2)c1,5,/,60*,/,/
O=C(c1cccs1)N1CCN(c2nc3ccccc3s2)CC1,2,-43,-13,-37,0
COCCNC(=O)C[C@@H]1C[C@H]2c3cc(NC(=O)Nc4ccccc4F)ccc3O[C@H]2[C@@H](CO)O1,/,-5,9[16.7 µM],0,-2
C[C@H](CO)N1C[C@H](C)[C@H](CN(C)C(=O)C2CC2)Oc2cc(-c3cncnc3)ccc2S1(=O)=O,/,/,13[16.7 µM],15,-1
CCCC#Cc1cnc2c(c1)C(=O)N([C@H](C)CO)C[C@@H](C)[C@@H](CN(C)C(=O)C1CCC1)O2,/,/,6[16.7 µM],-7,2
CC(C)Nc1ncnc2ccc(Br)cc12,-7,-23,55*,-8,/
COCC(=O)N1C[C@@H](C)[C@@H](OC)CN(C)C(=O)c2ccc(NC(=O)c3ccccc3)cc2OC[C@@H]1C,/,/,/,-9,-1
COc1ccc2c3c([nH]c2c1)[C@@H](CO)N(C(=O)CN(C)C)CC31CN(CC2CC2)C1,/,/,/,5,2
C[C@H]1CN([C@@H](C)CO)C(=O)Cc2cc(NC(=O)NC3CCCCC3)ccc2O[C@H]1CN(C)C(=O)Nc1ccc(C(F)(F)F)cc1,/,-9,-2[16.7 µM],1,0
CC(C)C[C@H]1COCn2nncc2CC[C@H](Cc2ccccc2)C(=O)N1,/,0,2[16.7 µM],-3,/
O=C(NC[C@H]1CC[C@H]2[C@H](CN2C(=O)C2CC2)O1)c1cnccn1,/,/,/,14,0
COc1ccc(NC(=O)Nc2ccc3c(c2)C(=O)N([C@@H](C)CO)C[C@H](C)[C@H](CN(C)Cc2ccncc2)O3)cc1,/,0,/,14,-2
CCC(=O)Nc1ccc2c(c1)OC[C@H](C)N(CC1CCCCC1)C[C@H](C)[C@@H](OC)CN(C)C2=O,/,-3,87*[16.7 µM],0,-1
COc1ccc(S(=O)(=O)N(C)C[C@@H]2Oc3ccc(NC(=O)Nc4ccc5c(c4)OCO5)cc3C(=O)N([C@H](C)CO)C[C@@H]2C)cc1,/,/,76*[16.7 µM],0,-3
